Experimental data as given in PubChem BioAssay (NCATS).
Records with an inconclusive call do not appear. Where a call stands in place of a potency, no number is given. Calls of active or inactive are those of the source. Calls follow the shape of the dose curve; as a rule, active = well fitted inhibition curve with a large enough effect; inconclusive = small, poorly fitted or top-dose-only effect; inactive = no such curve, though single readings can be large or run the other way.

Assay: qHTS assay for measurement of the activity of small molecule inhibitors on Zika virus induced Caspase-3 activity in human iPSC derived neural progenitor cells (hNPCs) (AID 1224857); also: nearly all actives have a fitted effect of over 65% in size
Conditions: hNPCs ZIKV-induced caspase-3/7, Caspase-Glo luminescence, 6 h; series mostly up to 45.7 µM
From the text: National Center for Advancing Translational Sciences [NCATS]
Johns Hopkins University School of Medicine
Increase in the Caspase-3 activity indicates an activation of apoptosis cell death pathway caused by Zika virus infection in certain types of neuronal cells including human neural progenitor cells (hNPCs), astrocytes, and astrocytoma cell line (SNB-19). This cell-based caspase-3 activity assay measures the increased caspase-3 activity in the human iPSC derived neural progenitor cells (hNPCs) after a 6-hour Zika virus infection with a luminescence readout. A decrease in the luminescence signal in this assay by small molecule treatment indicates an inhibitory effect of that small molecule on the Zika virus induced caspase-3 activity that may correlate with its effect on reduction of Zika virus caused cell death.
The medium for hNPCs consists of DMEM/F12, N2 supplement (ThermoFisher, Cat.# 17502048), NEAA (ThermoFisher, Cat. # 11140050), 2 ug/ml heparin, 2 uM cyclopamine, and B27 (ThermoFisher, Cat. # 17504044). A Caspase-Glo 3/7 assay kit (catalog number G8092; Promega, Madison, WI) was used to detect caspase-3 activity induced by Zika virus infection in human cells. The reagent mixture was reconstituted as described in the protocol from the manufacturer. Polystyrene tissue culture treated and PDL coated white plates were obtained from Greiner Bio-One (Monroe, NC). Cells were seeded in 384- or 1536-well assay plates and cultured at 37 C with 5% CO2 for 16 to 20 hours. The typical cell seeding density in the 1536-well plate assay is 350 cells/well in 3 ul medium for hNPCs in tissue culture treated plates. Compounds were added to cells and incubated for one hour before addition of ZIKV solution to cells (2 FFU/cell). After incubation at 37 C with 5% CO2 for 6 hours, the reagent mixture of Caspase-Glo 3/7 assay kit was added to each well, followed by incubation at room temperature for 30 minutes. The luminescence intensity of the assay plates was measured using a ViewLux plate reader (PerkinElmer). Data were normalized by using the cell-containing wells without ZIKV as a negative control (0% induction of caspase 3/7 activity) and wells containing ZIKV infected cells (Caspase-3 activity induced) as a positive control (100% induction of caspase 3 activity). The percentage inhibitions of the increased Caspase-3 activity by small molecule inhibitors were then calculated.

For `NN=C(N)N`, which Potency is on record?
The Potency was “inactive”.

For `CC(C)(C)CC(C)(C)c1ccc(O)cc1`, which Potency is on record?
Its Potency is “inactive”.

Which Potency does the source give for `O=c1oc2ccccc2c(O)c1C(CC(O)c1ccc(-c2ccc(Br)cc2)cc1)c1ccccc1` (stereo not given) here?
The Potency was “inactive”.

With `c1ccc2c(c1)OCC(C1=NCCN1)O2` (stereo not given) as the compound, how does the Potency read?
Its Potency is “inactive”.

Which Potency does the source give for `CC(=O)[C@H]1CC[C@H]2[C@@H]3CC[C@H]4C[C@H](O)CC[C@]4(C)[C@H]3C(=O)C[C@]12C` here?
The Potency was “inactive”.

Which Potency does the source give for `CCN(CC)C(=O)N[C@@H]1C=C2c3cccc4[nH]cc(c34)C[C@@H]2N(C)C1` here?
The Potency was “inactive”.

For `COc1ccc(Cc2nccc3cc(OC)c(OC)cc23)cc1OC`, which Potency is on record?
The Potency was “inactive”.

With `N#CC(C#N)=Cc1ccc(O)c(O)c1` as the compound, how does the Potency read?
The Potency was “inactive”.

Which Potency does the source give for `Oc1cccc2cccnc12` here?
Its Potency is “inactive”.

For `CC1OC(C)OC(C)O1` (stereo not given), which Potency is on record?
The Potency was “inactive”.

Which Potency does the source give for `N[C@@H]1C[C@H]1c1ccccc1` here?
Its Potency is “inactive”.

For `COc1ccc2c(c1OC)CN1CCc3cc4c(cc3C1C2)OCO4` (stereo not given), which Potency is on record?
The Potency was “inactive”.

Which Potency does the source give for `CNCC(O)c1ccc(O)cc1` (stereo not given) here?
The Potency was “inactive”.

Which Potency does the source give for `CCOP(=S)(OCC)Oc1cc(C)nc(C(C)C)n1` here?
The Potency was “inactive”.

Which Potency does the source give for `Fc1ccc(C(OCCN2CCN(CCCc3ccccc3)CC2)c2ccc(F)cc2)cc1` here?
Its Potency is “inactive”.

With `c1ccc2c(c1)Nc1ccccc1S2` as the compound, how does the Potency read?
Its Potency is “inactive”.

For `CCCC1CCCCN1` (stereo not given), which Potency is on record?
The Potency was “inactive”.

For `Cc1cccc(C)c1NC(=O)CN1CCCC1=O`, which Potency is on record?
Its Potency is “inactive”.

Which Potency does the source give for `CCN(CC)CCN1C(=O)CN=C(c2ccccc2F)c2cc(Cl)ccc21` here?
The Potency was “inactive”.

For `CCCN1CCC[C@@H]2Cc3[nH]ncc3C[C@H]21`, which Potency is on record?
Its Potency is “inactive”.

Which Potency does the source give for `C[C@H]1O[C@@H](O[C@H]2[C@@H](O)C[C@H](O[C@H]3[C@@H](O)C[C@H](O[C@H]4CC[C@@]5(C)[C@H](CC[C@@H]6[C@@H]5CC[C@]5(C)[C@@H](C7=CC(=O)OC7)CC[C@]65O)C4)O[C@@H]3C)O[C@@H]2C)C[C@H](O)[C@@H]1O` here?
The Potency was “inactive”.

For `Nc1ccncc1`, which Potency is on record?
The Potency was “inactive”.

For `COC[C@@H](NC(C)=O)C(=O)NCc1ccccc1`, which Potency is on record?
Its Potency is “inactive”.

With `CN(C)[C@@H]1C(=O)C(C(N)=O)=C(O)[C@@]2(O)C(=O)C3=C(O)c4c(O)cccc4[C@@](C)(O)[C@H]3C[C@@H]12` as the compound, how does the Potency read?
The Potency was “inactive”.

Which Potency does the source give for `CCC1C(=O)OCC1Cc1cncn1C` (stereo not given) here?
The Potency was “inactive”.

With `Cn1c(CCCC(=O)O)nc2cc(N(CCCl)CCCl)ccc21` as the compound, how does the Potency read?
The Potency was “inactive”.

Which Potency does the source give for `O=C1NCN(c2ccccc2)C12CCN(CC1COc3ccccc3O1)CC2` (stereo not given) here?
Its Potency is “inactive”.

Which Potency does the source give for `CN(C)CCN(C)CCc1ccc(Cl)c(Cl)c1` here?
Its Potency is “inactive”.

For `CCn1cc(C(=O)O)c(=O)c2ccc(C)nc21`, which Potency is on record?
The Potency was “inactive”.

With `CO[C@]12CC[C@@]3(C[C@@H]1[C@](C)(O)C(C)(C)C)[C@@H]1Cc4ccc(O)c5c4[C@@]3(CCN1CC1CC1)[C@H]2O5` as the compound, how does the Potency read?
Its Potency is “inactive”.

For `CC(C)CC(N(C)C)C1(c2ccc(Cl)cc2)CCC1` (stereo not given), which Potency is on record?
The Potency was “inactive”.

Which Potency does the source give for `NP(N)(=O)NC(=O)c1ccc(F)cc1` here?
Its Potency is “inactive”.

Which Potency does the source give for `C=CCN1CC[C@]23c4c5ccc(O)c4O[C@H]2C(=O)CC[C@@]3(O)[C@H]1C5` here?
The Potency was “inactive”.

For `CNC(=O)c1ccc(N2C(=S)N(c3ccc(C#N)c(C(F)(F)F)c3)C(=O)C23CCC3)cc1F`, which Potency is on record?
The Potency was “inactive”.

For `C[C@]12C/C(=C/O)C(=O)C[C@@H]1CC[C@@H]1[C@@H]2CC[C@@]2(C)[C@H]1CC[C@]2(C)O`, which Potency is on record?
Its Potency is “inactive”.

Which Potency does the source give for `OCCOc1ccccc1` here?
The Potency was “inactive”.

For `CC(CCc1ccccc1)NC(C)C(O)c1ccc(O)cc1` (stereo not given), which Potency is on record?
The Potency was “inactive”.

Which Potency does the source give for `O=C(NC(O)C(Cl)(Cl)Cl)NC(O)C(Cl)(Cl)Cl` (stereo not given) here?
The Potency was “inactive”.

For `CC(C)=CC1C(C(=O)OCc2cccc(Oc3ccccc3)c2)C1(C)C` (stereo not given), which Potency is on record?
The Potency was “inactive”.

For `CC(C)NCC(O)c1ccccc1Cl` (stereo not given), which Potency is on record?
Its Potency is “inactive”.
